Only some compounds are listed: those with a hit (about 1.2% of all), similar ones and a draw of the others.
PrP 5UTR inh: inhibition of PrP 5' UTR reporter expression | cell-based PrP 5' UTR mRNA reporter, plate reader | inhibition, % (test concentration not listed) | 0.35% of 340,000 active | AID 488862, 2010; in the data active means inhibition above about 52%; further: 0 = median of the neutral control wells
PfHsp40 yeast: rescue of yeast from PfHsp40 toxicity, primary screen, S. cerevisiae, ATP luminescence; AID 504582, 2011; growth rescue, % at 12.5 µM; 0.68% of 340,000 active; S. cerevisiae expressing PfHsp40, growth rescue; in the data active means growth rescue above about 28%, passing the limit was not always enough;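 further: yeast W303a lacking pdr1 and pdr3 grown in galactose medium; growth measured after three days at 30 °C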
TcdB inh: TcdB glycohydrolase inhibitors, primary screen, biochemical, single point, plate reader. TcdB glycohydrolase enzymatic assay. inhibition, % at 9.99 µM. 0.24% of 350,000 active. AID 652162, 2013; in the data active means inhibition above about 10%
Sa ugtP lethal: growth inhibition of ugtP-null S. aureus, primary screen, RN4220 ugtP deletion, OD600; 0.54% of 330,000 active; 16 h; growth inhibition, % (test concentration not listed); in the data active means growth inhibition above about 68%;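 further: plate controls were untreated wells for no effect and antibiotic for full effect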
RN4220 kill: growth inhibition of S. aureus RN4220, primary screen, OD600 | 16 h | inhibition, % (no concentration beside the values) | 0.33% of 330,000 active | AID 1259311, 2017; in the data active means inhibition above about 85%;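 further: plate controls were untreated cells for no effect and reference antibiotic for full effect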
* = called active by the depositor; x = no result given.

SMILES | PrP 5UTR inh | PfHsp40 yeast | TcdB inh | Sa ugtP lethal | RN4220 kill
COc1ccc2c3c(n(C)c2c1)[C@@H](CO)N(C(=O)C1CCCC1)CC31CCN(Cc2cccc(F)c2)CC1 | x | x | 1 | x | x
C[C@@H]1CN([C@H](C)CO)C(=O)c2cccc(NC(=O)C3CCOCC3)c2O[C@H]1CN(C)C | x | x | 0 | x | x
C(=NNc1nc2ccccc2[nH]1)c1ccccn1 | x | x | x | 0 | 2
C[C@@H]1CN([C@@H](C)CO)C(=O)c2cc(NC(=O)CCC(F)(F)F)ccc2O[C@@H](C)CCCCO[C@@H]1CN(C)S(=O)(=O)c1ccc(F)cc1 | x | x | -8 | x | x
CC(=O)N(N=C1Sc2ccccc2C1=O)c1ccc(C)cc1C | x | x | x | 5 | -1
O=C(c1ccc(-c2nc3ccccc3s2)s1)N1CCOCC1 | x | x | 1 | -2 | 7
CC(C)OC(=O)c1cc2c(=O)[nH]c(C(Cl)(Cl)Cl)nc2o1 | 1 | 1 | 0 | 87* | 92*
COc1ccc(-c2cc3nc(-c4ccccc4)cc(N4CCC(O)CC4)n3n2)cc1 | 0 | 1 | x | 90* | -10
CC(C)NC(=O)N1CC[C@@H]2[C@@H](CO)N(C)c3ccc(-c4ccc(F)cc4)cc3[C@@H]21 | x | x | 12* | x | x
COc1cccc(C(CNc2ccc(S(=O)(=O)N3CCN(C)CC3)cc2[N+](=O)[O-])N(C)C)c1 (stereo not drawn) | -18 | 0 | 17* | -2 | 1
CO[C@H]1CN(C)C(=O)c2cc(NS(=O)(=O)c3ccc(Oc4ccccc4)cc3)ccc2OC[C@H](C)NC[C@H]1C | x | x | 2 | x | x
Cc1ccccc1NC(=S)NC(=O)CCc1ccccc1 | -9 | 7 | x | 85* | 3
COc1ccc(N/N=C(\C#N)C(N)=O)cc1 | -21 | 47* | 0 | x | x
C[C@H](CO)N1C[C@H](C)[C@@H](CN(C)C(=O)Cc2cccnc2)Oc2ncc(/C=C/c3ccccc3)cc2C1=O | x | x | -1 | x | x
Cc1nc2ccc(Cl)cc2c(=O)n1-c1ccc([N+](=O)[O-])cc1 | -14 | 0 | 2 | 9 | 3
O=C(C[C@H]1C[C@H]2c3cc(NC(=O)NC4CCCC4)ccc3O[C@H]2[C@H](CO)O1)NCc1cccnc1 | x | x | -2 | x | x
O=C(NNC(=S)NC(=O)c1ccccc1)c1cccnc1 | -15 | 1 | 0 | -4 | 13
CCn1cc(C(=O)O)c(=O)c2cc(F)c(N3CCN(C(=S)NC(=O)c4ccc(Br)cc4)CC3)cc21 | -24 | 1 | 2 | x | x
CC(=O)Nc1ccc(Nc2cc(C(C)C)nc3c(-c4ccccc4)c(C)nn23)cc1 | -15 | 97* | 1 | -24 | -9
CCCCCn1c(=O)c(C(=O)Nc2ncccc2C)c(O)c2ccccc21 | -4 | 1 | 0 | 101* | 53
COc1cccc(C(=O)C2CCCN(Cc3ccc(F)cc3)C2)c1 (stereo not drawn) | -20 | -1 | 13* | 9 | 2
COc1cc([N+](=O)[O-])cc(C=NNC(=O)CSc2ccccn2)c1O | x | x | x | 1 | 11
CC1CC(=O)c2c(cc3c(-c4c(O)cc(O)c5c(O)c6c(cc45)OC(C)CC6=O)c(O)cc(O)c3c2O)O1 (stereo not drawn) | -28 | 102* | x | 11 | 35
CC(=O)NC(c1ccccc1)c1cc(Cl)c2cccnc2c1O (stereo not drawn) | 19 | 0 | 1 | -14 | 17
O=C(COc1ccccc1Cl)Nc1ccc(C(=O)N2CCCCC2)cc1 | -11 | -1 | -1 | 7 | 5
SMILES | PrP 5UTR inh | PfHsp40 yeast | TcdB inh | Sa ugtP lethal | RN4220 kill
Cn1c(=O)c(-c2cc(=O)[nH][nH]2)c(O)c2ccccc21 | -20 | 47* | -7 | 6 | 4
CN1c2ccsc2/C(=N/Nc2ccccc2)CS1(=O)=O | -47 | 3 | -3 | x | x
COC(=O)C1CCN(C2CC(=O)N(c3cc(C)cc(C)c3)C2=O)CC1 (stereo not drawn) | -14 | 45* | 0 | 9 | 4
CCCN1C[C@@H](C)[C@@H](OC)CN(C)C(=O)c2ccc(NC(=O)c3ccccc3)cc2OC[C@H]1C | x | x | 0 | x | x
CN1CCN(CC(=O)Nc2cc(N(C)C)nc3ccccc23)CC1 | -14 | -1 | 13* | 2 | 4
CCOC(=O)C1=NN(c2ccccc2)C(=O)C1 | -67 | 113* | 0 | 4 | 6
COc1ccc(/C=N/Nc2cc(C)nc(-n3nc(C)cc3C)n2)cc1 | -18 | 272* | x | x | x
CCCCCc1ccc(-c2cn(Cc3ccc(C(=O)c4ccccc4)cc3)nn2)cc1 | -31 | 0 | 0 | -2 | -15
CC(C)C1Nc2c(O)cc(Cl)c([N+](=O)[O-])c2C2C=CCC21 (stereo not drawn) | -17 | -1 | -11 | 93* | 87*
CCOc1ccc(C(=O)CC(Sc2ccc(C)cc2)C(=O)O)cc1 (stereo not drawn) | -1 | 0 | -1 | 5 | 3
Cc1ccc(C(C[N+](=O)[O-])c2c(N)n(C)c(=O)n(C)c2=O)cc1 (stereo not drawn) | 5 | 364* | 1 | x | x
CCCCn1c(CN2CCN(C(=O)c3ccco3)CC2)nc2c1c(=O)n(C)c(=O)n2C | -50 | 0 | 10* | -9 | -8
COc1cccc(C2NC(=S)NC3=C2CCc2ccccc23)c1 (stereo not drawn) | -10 | 173* | -4 | -3 | 5
Cc1ccc(NCCN(C)C)c2c(=O)c3cc(O)ccc3sc12 | -10 | 0 | 21* | x | x
NC(=O)C1=CC(c2ccccc2)CC(OCCCCO)O1 (stereo not drawn) | x | x | x | 4 | 0
CCCCCCCCCCCCCCCC[n+]1cccc2ccccc21 | 10 | 6 | 4 | 97* | 99*
CCOc1ccc2nc(SCC(=O)N3CCCc4ccccc43)sc2c1 | -10 | 5 | x | 85* | 5
CC(=O)N(C)C[C@@H]1Oc2ncc(C#CC3(O)CCCC3)cc2C(=O)N([C@@H](C)CO)C[C@H]1C | x | x | -1 | x | x
N#C/C(=C(/O)COC(=O)c1ccccc1O)c1nc2ccccc2s1 | 1 | -1 | 1 | x | x
CCC[C@@H](CN1CCC[C@H]1CN1C(N)=NC[C@@H]1Cc1ccccc1)N1C[C@@H](Cc2ccccc2)N(CCc2ccc(Cl)c(Cl)c2)C1=N | -15 | 1 | 1 | x | x
O=C(C#Cc1cccc([N+](=O)[O-])c1)c1ccccc1 | -12 | 5 | x | 98* | 75
CN(C)c1ccc(-c2cc(O)c3ncccc3c2)cc1 | -13 | 0 | 1 | x | x
Cc1ccc(CNC(=O)C2COc3ccccc3O2)cc1 (stereo not drawn) | -37 | 103* | 0 | 8 | 1
Cc1noc(C)c1S(=O)(=O)Nc1ccc2c(c1)C(=O)N([C@H](C)CO)C[C@H](C)[C@H](CN(C)C(=O)NC1CCCCC1)OCCCC[C@@H](C)O2 | x | x | 1 | x | x
CCOc1ccc(C=NOCC(=O)NCc2ccc3c(c2)OCO3)cc1OC | x | x | x | 5 | 3
Cn1cnnc1SCC(=O)NC1CCCCC1 | -134 | -1 | 15* | -5 | 1
Cc1ccc(C)c2c1[nH]c1ccc([N+](=O)[O-])cc12 | -11 | 2 | x | 84* | 80
C[C@@H]1CN([C@H](C)CO)S(=O)(=O)c2ccc(C#Cc3ccccc3)cc2O[C@H]1CN(C)S(=O)(=O)c1ccccc1F | x | x | 0 | x | x

Source: PubChem
